Test results: PubChem BioAssay (NCI)
About 83,000 compounds went through this panel and 20% of them were active in at least one assay; those are over-represented in the sample as a whole.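 Values shown are percent growth following 48 h exposure of cells in 96-well plates to a single concentration of compound; below 10 was considered active.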 Values without a mark were called inactive. Calls of active or inactive are those of the source.

Legend:
Experiment in all cases: NCI-60 one-dose screen, 48 h (100 = growth as untreated, 0 = no growth, -100 = all killed)
Details in all cases: 10 µM unless noted
SK-MEL-2 melanoma = test system: SK-MEL-2 melanoma
EKVX NSCLC = test system: EKVX NSCLC
SN12C renal = test system: SN12C renal
UO-31 renal = test system: UO-31 renal
TK-10 renal = test system: TK-10 renal
ACHN renal = test system: ACHN renal
CAKI-1 renal = test system: CAKI-1 renal
A498 renal = test system: A498 renal
CCRF-CEM leukemia = test system: CCRF-CEM leukemia
MOLT-4 leukemia = test system: MOLT-4 leukemia

SMILES: Clc1cn2cc(-c3ccc(Cl)c(Cl)c3Cl)nc2s1
- growth (SK-MEL-2 melanoma): 101%
- growth (EKVX NSCLC): 110%
- growth (SN12C renal): 101%
- growth (UO-31 renal): 79.2%
- growth (TK-10 renal): 165%
- growth (ACHN renal): 101%
- growth (CAKI-1 renal): 88.1%
- growth (A498 renal): 110%
- growth (CCRF-CEM leukemia): 107%
- growth (MOLT-4 leukemia): 85.5%

SMILES: Clc1ccc2c(c1)-c1ccccc1C1=NCCN12
- growth (SK-MEL-2 melanoma): -0.581% (active)
- growth (EKVX NSCLC): 51.5%
- growth (SN12C renal): 29.1%
- growth (UO-31 renal): 10.8%
- growth (TK-10 renal): 20.1%
- growth (ACHN renal): 14.1%
- growth (CAKI-1 renal): 29.4%
- growth (A498 renal): 10.3%
- growth (CCRF-CEM leukemia): 28.4%
- growth (MOLT-4 leukemia): 17.1%

SMILES: C#CC[C@@H]1C[C@]2(C)[C@H]3CC=C4[C@H]5[C@@H](C)[C@H](C)CC[C@]5(C(=O)NCCCN5CCN(CCCN)CC5)CC[C@@]4(C)[C@]3(C)CC[C@H]2C(C)(C)[C@H]1OC(C)=O
- growth (SK-MEL-2 melanoma): -57.3% (active)
- growth (EKVX NSCLC): -83.4% (active)
- growth (SN12C renal): -43.8% (active)
- growth (UO-31 renal): -84.2% (active)
- growth (TK-10 renal): -32.8% (active)
- growth (ACHN renal): -74.9% (active)
- growth (CAKI-1 renal): -68% (active)
- growth (A498 renal): 111%
- growth (CCRF-CEM leukemia): -29.4% (active)
- growth (MOLT-4 leukemia): -38.1% (active)

SMILES: O=C1C=CC(=O)N1c1cccc(N2C(=O)C=CC2=O)c1
- growth (SK-MEL-2 melanoma): 111%
- growth (EKVX NSCLC): 95.6%
- growth (SN12C renal): 106%
- growth (UO-31 renal): 28.4%
- growth (TK-10 renal): 33.1%
- growth (ACHN renal): -26% (active)
- growth (CAKI-1 renal): 37.3%
- growth (A498 renal): 111%
- growth (CCRF-CEM leukemia): -22.3% (active)
- growth (MOLT-4 leukemia): 103%

SMILES: C#CC[C@@H]1C[C@]2(C)[C@H]3CC=C4[C@H]5[C@@H](C)[C@H](C)CC[C@]5(C(=O)NCCCCCCCCN)CC[C@@]4(C)[C@]3(C)CC[C@H]2C(C)(C)[C@H]1OC(C)=O
- growth (SK-MEL-2 melanoma): 104%
- growth (EKVX NSCLC): 95%
- growth (SN12C renal): 76.1%
- growth (UO-31 renal): 67.2%
- growth (TK-10 renal): 80.5%
- growth (ACHN renal): 85.8%
- growth (CAKI-1 renal): -69.7% (active)
- growth (A498 renal): 94.5%
- growth (CCRF-CEM leukemia): -34.6% (active)
- growth (MOLT-4 leukemia): -19.8% (active)

SMILES: O=C(CCCCCCc1nc2ccc(Br)cc2[nH]1)NO
- growth (SK-MEL-2 melanoma): -5.43% (active)
- growth (EKVX NSCLC): 28.6%
- growth (SN12C renal): 1.73% (active)
- growth (UO-31 renal): -17.9% (active)
- growth (TK-10 renal): -13.9% (active)
- growth (ACHN renal): -36.2% (active)
- growth (CAKI-1 renal): -41.5% (active)
- growth (A498 renal): 9.4% (active)
- growth (CCRF-CEM leukemia): 9.8% (active)
- growth (MOLT-4 leukemia): 7.38% (active)

SMILES: COc1ccc(NC(=O)/C=C/c2ccc(Cl)c(Cl)c2)cn1
- growth (SK-MEL-2 melanoma): 101%
- growth (EKVX NSCLC): 83.7%
- growth (SN12C renal): 88.9%
- growth (UO-31 renal): 74.1%
- growth (TK-10 renal): 78.3%
- growth (ACHN renal): 93.4%
- growth (CAKI-1 renal): 59.3%
- growth (A498 renal): 65.6%
- growth (CCRF-CEM leukemia): 32.9%
- growth (MOLT-4 leukemia): 44.4%

SMILES: COc1ccc(C(=O)C(CN(C)C)c2ccccc2)cc1 (stereo not given)
- growth (SK-MEL-2 melanoma): 14.6%
- growth (EKVX NSCLC): 28.1%
- growth (SN12C renal): 31.4%
- growth (UO-31 renal): -18.7% (active)
- growth (TK-10 renal): 29.5%
- growth (ACHN renal): -71.4% (active)
- growth (CAKI-1 renal): -46.7% (active)
- growth (A498 renal): 60.2%
- growth (CCRF-CEM leukemia): 12.6%
- growth (MOLT-4 leukemia): 21.7%

SMILES: Oc1[nH]c2ccc(Cl)cc2c1/C=c1/ccc2c(c1)N=C(c1ccc(F)cc1)N=2
- growth (SK-MEL-2 melanoma): 92.3%
- growth (EKVX NSCLC): 40.4%
- growth (SN12C renal): 74.1%
- growth (UO-31 renal): 61.4%
- growth (TK-10 renal): 111%
- growth (ACHN renal): 86.6%
- growth (CAKI-1 renal): 44.5%
- growth (A498 renal): 56.1%
- growth (CCRF-CEM leukemia): 7.83% (active)
- growth (MOLT-4 leukemia): 35%

SMILES: CN1CCN(Cc2ccc(NC(=O)c3cncc(C#Cc4ccc(N)nc4)c3)cc2C(F)(F)F)CC1
- growth (SK-MEL-2 melanoma): -47.8% (active)
- growth (EKVX NSCLC): 7.69% (active)
- growth (SN12C renal): 4.16% (active)
- growth (UO-31 renal): -1.73% (active)
- growth (TK-10 renal): 12.7%
- growth (ACHN renal): -3.03% (active)
- growth (CAKI-1 renal): 8.16% (active)
- growth (A498 renal): -33.8% (active)
- growth (CCRF-CEM leukemia): 13%
- growth (MOLT-4 leukemia): 5.85% (active)

SMILES: Clc1ccccc1Nc1nnc(-c2ccncc2)s1
- growth (SK-MEL-2 melanoma): 107%
- growth (EKVX NSCLC): 91.7%
- growth (SN12C renal): 86%
- growth (UO-31 renal): 90.7%
- growth (TK-10 renal): 111%
- growth (ACHN renal): 104%
- growth (CAKI-1 renal): 90.5%
- growth (A498 renal): 92.1%
- growth (CCRF-CEM leukemia): 96%
- growth (MOLT-4 leukemia): 93.4%

SMILES: N[C@@H](CO)C(=O)O
- growth (SK-MEL-2 melanoma): 116%
- growth (EKVX NSCLC): 84.3%
- growth (SN12C renal): 101%
- growth (UO-31 renal): 83.4%
- growth (TK-10 renal): 125%
- growth (ACHN renal): 107%
- growth (CAKI-1 renal): 91.2%
- growth (A498 renal): 85.3%
- growth (CCRF-CEM leukemia): 94.8%
- growth (MOLT-4 leukemia): 101%

SMILES: O=[N+]([O-])c1cccc(N=C(Nc2cccc([N+](=O)[O-])c2)c2ccccc2)c1
- growth (SK-MEL-2 melanoma): 77.9%
- growth (EKVX NSCLC): 81.4%
- growth (SN12C renal): 83.4%
- growth (UO-31 renal): 40.5%
- growth (TK-10 renal): 78.8%
- growth (ACHN renal): 93.8%
- growth (CAKI-1 renal): 80.3%
- growth (A498 renal): 104%
- growth (CCRF-CEM leukemia): 65.3%
- growth (MOLT-4 leukemia): 59.4%

SMILES: CCN(CC)c1ccc2nc3c4ccccc4c(=O)cc-3n(-c3ccccc3)c2c1
- growth (SK-MEL-2 melanoma): -37.2% (active)
- growth (EKVX NSCLC): -4.16% (active)
- growth (SN12C renal): 13.2%
- growth (UO-31 renal): -26.2% (active)
- growth (TK-10 renal): 13.6%
- growth (ACHN renal): -1% (active)
- growth (CAKI-1 renal): -17.8% (active)
- growth (A498 renal): 17.6%
- growth (CCRF-CEM leukemia): 15.7%
- growth (MOLT-4 leukemia): 2.41% (active)

SMILES: COc1c(B(O)O)cccc1-c1nc2c(F)cc3n[nH]c(C)c3c2c2c1CCCC2
- growth (SK-MEL-2 melanoma): -10.3% (active)
- growth (EKVX NSCLC): 34.8%
- growth (SN12C renal): 19.3%
- growth (UO-31 renal): -2.78% (active)
- growth (TK-10 renal): -2.49% (active)
- growth (ACHN renal): 8.08% (active)
- growth (CAKI-1 renal): 0.215% (active)
- growth (A498 renal): -53.6% (active)
- growth (CCRF-CEM leukemia): 17.7%
- growth (MOLT-4 leukemia): 28.7%

SMILES: COc1cc(C)cc2oc3oc(=O)c(-c4csc(-c5cc6ccccc6oc5=O)n4)cc3c(=O)c12
- growth (SK-MEL-2 melanoma): 124%
- growth (EKVX NSCLC): 107%
- growth (SN12C renal): 102%
- growth (UO-31 renal): 88.6%
- growth (TK-10 renal): 121%
- growth (ACHN renal): 104%
- growth (CAKI-1 renal): 96.1%
- growth (A498 renal): 107%
- growth (CCRF-CEM leukemia): 105%
- growth (MOLT-4 leukemia): 108%

SMILES: CCOC(=O)NNc1cccc(Cl)c1
- growth (SK-MEL-2 melanoma): 116%
- growth (EKVX NSCLC): 90.6%
- growth (SN12C renal): 114%
- growth (UO-31 renal): 70.6%
- growth (TK-10 renal): 120%
- growth (ACHN renal): 93.5%
- growth (CAKI-1 renal): 90%
- growth (A498 renal): 85.5%
- growth (CCRF-CEM leukemia): 103%
- growth (MOLT-4 leukemia): 113%

SMILES: COCCCNCC(=O)Nc1c(C)cccc1C
- growth (SK-MEL-2 melanoma): 112%
- growth (EKVX NSCLC): 104%
- growth (SN12C renal): 104%
- growth (UO-31 renal): 88.4%
- growth (TK-10 renal): 113%
- growth (ACHN renal): 102%
- growth (CAKI-1 renal): 105%
- growth (A498 renal): 110%
- growth (CCRF-CEM leukemia): 98.6%
- growth (MOLT-4 leukemia): 103%

SMILES: CCCCCCCCCCCCCCCCOc1ccc(S(=O)(=O)N(C)C)cc1[N+](=O)[O-]
- growth (SK-MEL-2 melanoma): 97.1%
- growth (EKVX NSCLC): 98.8%
- growth (SN12C renal): 93.1%
- growth (UO-31 renal): 98.5%
- growth (TK-10 renal): 86%
- growth (ACHN renal): 93.5%
- growth (CAKI-1 renal): 99.1%
- growth (A498 renal): 118%
- growth (CCRF-CEM leukemia): 114%
- growth (MOLT-4 leukemia): 103%

SMILES: COC(=O)c1cc(Cl)cc([N+](=O)[O-])c1O
- growth (SK-MEL-2 melanoma): 135%
- growth (EKVX NSCLC): 88.8%
- growth (SN12C renal): 108%
- growth (UO-31 renal): 87.1%
- growth (TK-10 renal): 118%
- growth (ACHN renal): 106%
- growth (CAKI-1 renal): 92.6%
- growth (A498 renal): 89.5%
- growth (CCRF-CEM leukemia): 25.6%
- growth (MOLT-4 leukemia): 61.6%

SMILES: COc1cccc2nc(Nc3cccc(NC(=O)c4cc(N5CCOCC5)cc(C(F)(F)F)c4)c3)ccc12
- growth (SK-MEL-2 melanoma): 79.4%
- growth (EKVX NSCLC): 64%
- growth (SN12C renal): 57%
- growth (UO-31 renal): 42.3%
- growth (TK-10 renal): 65.9%
- growth (ACHN renal): 45.1%
- growth (CAKI-1 renal): 60.7%
- growth (A498 renal): 99.4%
- growth (CCRF-CEM leukemia): 48.9%
- growth (MOLT-4 leukemia): 35.2%
